Test results: PMC7862700, “An all-to-all approach to the identification of sequence-specific readers for epigenetic DNA modifications on cytosine”

How the values were obtained:
Experiment in all cases: DAPPL (digital affinity profiling via proximity ligation, sequencing); 10 mM Tris-HCl pH 7.5, 50 mM NaCl, 1 mM DTT, 4% glycerol, room temperature, 30 min; GST-TFs on glutathione beads, 16-mer random dsDNA library, 0.1% formaldehyde crosslink after washing; high values mean tight binding
Settings in all cases: protein: recombinant; tags: N-terminal GST; dsDNA, one strand shown
[1] = target: T1, FLI1 (Homo sapiens, UniProt Q01543 1-452)
T1 sequence: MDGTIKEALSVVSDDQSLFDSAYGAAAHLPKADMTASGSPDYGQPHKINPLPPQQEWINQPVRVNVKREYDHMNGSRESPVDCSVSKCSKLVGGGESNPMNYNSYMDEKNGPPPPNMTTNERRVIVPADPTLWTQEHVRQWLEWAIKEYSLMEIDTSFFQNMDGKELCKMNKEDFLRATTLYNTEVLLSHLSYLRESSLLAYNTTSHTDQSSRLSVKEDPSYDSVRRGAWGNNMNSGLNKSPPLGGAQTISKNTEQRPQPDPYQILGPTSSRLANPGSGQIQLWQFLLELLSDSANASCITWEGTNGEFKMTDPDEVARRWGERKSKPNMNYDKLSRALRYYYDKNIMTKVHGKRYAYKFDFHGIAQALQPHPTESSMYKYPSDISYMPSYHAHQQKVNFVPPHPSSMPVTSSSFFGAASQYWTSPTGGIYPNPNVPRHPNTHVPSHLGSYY
Method in brief: (§1)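 Human transcription factors were made in yeast as GST fusions, captured on glutathione beads and barcoded with DNA. With a tag-only sample included, the pool was incubated with 200 nmole of a random double-stranded 16-mer DNA library in Tris/NaCl/DTT/glycerol buffer at room temperature for 30 min, then crosslinked with 0.1% formaldehyde after washing, ligated by proximity, amplified and sequenced. For binding signal, each hexamer's read frequency for a factor is divided by its frequency for the tag-only sample.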

[2] = target: T2, ELK1 (Homo sapiens, UniProt P19419 1-428)
T2 sequence: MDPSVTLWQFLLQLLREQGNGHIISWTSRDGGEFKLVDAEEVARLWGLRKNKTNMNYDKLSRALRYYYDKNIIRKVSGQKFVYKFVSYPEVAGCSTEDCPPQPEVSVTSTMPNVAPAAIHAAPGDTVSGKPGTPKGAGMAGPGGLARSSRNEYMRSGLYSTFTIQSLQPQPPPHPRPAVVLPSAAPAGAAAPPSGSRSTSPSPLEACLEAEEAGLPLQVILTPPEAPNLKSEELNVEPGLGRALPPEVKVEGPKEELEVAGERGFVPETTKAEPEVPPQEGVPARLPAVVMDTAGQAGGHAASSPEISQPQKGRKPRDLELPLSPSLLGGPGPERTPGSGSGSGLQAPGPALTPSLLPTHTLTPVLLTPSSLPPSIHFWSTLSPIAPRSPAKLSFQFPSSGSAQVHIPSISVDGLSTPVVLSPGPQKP
Method in brief: as §1

[3] = target: ELF1 (Homo sapiens, UniProt P32519 1-619)
Method in brief: as §1

[4] = target: T3, EHF (Homo sapiens, UniProt Q9NZC4 1-300)
T3 sequence: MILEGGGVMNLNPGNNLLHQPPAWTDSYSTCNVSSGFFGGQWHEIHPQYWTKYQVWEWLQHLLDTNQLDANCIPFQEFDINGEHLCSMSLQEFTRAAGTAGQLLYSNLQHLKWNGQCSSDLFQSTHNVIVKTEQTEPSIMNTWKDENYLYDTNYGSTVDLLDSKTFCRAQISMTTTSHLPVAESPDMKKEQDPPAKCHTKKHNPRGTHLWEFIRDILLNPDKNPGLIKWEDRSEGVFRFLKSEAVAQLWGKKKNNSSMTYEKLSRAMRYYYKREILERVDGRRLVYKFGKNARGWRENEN
Method in brief: as §1

[5] = target: SPI1 (Homo sapiens, UniProt P17947 1-270)
Method in brief: as §1

[6] = target: T4, ELK3 (Homo sapiens, UniProt P41970 1-407)
T4 sequence: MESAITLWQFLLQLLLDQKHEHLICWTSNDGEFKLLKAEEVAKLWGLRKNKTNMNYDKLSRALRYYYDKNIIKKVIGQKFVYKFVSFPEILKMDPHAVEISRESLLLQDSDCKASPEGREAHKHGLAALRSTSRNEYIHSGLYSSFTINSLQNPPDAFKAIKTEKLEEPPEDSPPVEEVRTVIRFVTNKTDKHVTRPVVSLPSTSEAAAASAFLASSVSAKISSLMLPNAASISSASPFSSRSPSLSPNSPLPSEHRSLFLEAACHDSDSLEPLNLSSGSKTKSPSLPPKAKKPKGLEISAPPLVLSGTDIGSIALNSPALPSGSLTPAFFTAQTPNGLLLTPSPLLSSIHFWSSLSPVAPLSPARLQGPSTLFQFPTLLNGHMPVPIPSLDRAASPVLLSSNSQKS
Method in brief: as §1

[7] = target: T5, FEV (Homo sapiens, UniProt Q99581 1-238)
T5 sequence: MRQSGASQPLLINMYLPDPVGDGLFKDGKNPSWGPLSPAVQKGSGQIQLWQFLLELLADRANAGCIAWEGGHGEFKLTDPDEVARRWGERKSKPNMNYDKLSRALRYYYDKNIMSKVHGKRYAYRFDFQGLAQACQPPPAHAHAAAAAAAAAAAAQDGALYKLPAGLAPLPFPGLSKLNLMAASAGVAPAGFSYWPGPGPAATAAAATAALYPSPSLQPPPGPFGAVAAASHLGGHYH
Method in brief: as §1

[8] = target: ETV5 (Homo sapiens, UniProt P41161 1-510)
Method in brief: as §1

[9] = target: T6, SPIC (Homo sapiens, UniProt Q8N5J4 1-248)
T6 sequence: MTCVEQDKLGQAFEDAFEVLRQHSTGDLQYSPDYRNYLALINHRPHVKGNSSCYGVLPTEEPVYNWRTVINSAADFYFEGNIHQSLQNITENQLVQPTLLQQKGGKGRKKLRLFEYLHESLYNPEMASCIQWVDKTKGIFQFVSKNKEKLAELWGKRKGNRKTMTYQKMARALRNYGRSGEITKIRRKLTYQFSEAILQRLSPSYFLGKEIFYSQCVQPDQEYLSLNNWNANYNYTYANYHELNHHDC
Method in brief: as §1

[10] = target: ELF4 (Homo sapiens, UniProt Q99607 1-663)
Method in brief: as §1

[11] = target: T7, ELK4 (Homo sapiens, UniProt P28324-2 1-405)
T7 sequence: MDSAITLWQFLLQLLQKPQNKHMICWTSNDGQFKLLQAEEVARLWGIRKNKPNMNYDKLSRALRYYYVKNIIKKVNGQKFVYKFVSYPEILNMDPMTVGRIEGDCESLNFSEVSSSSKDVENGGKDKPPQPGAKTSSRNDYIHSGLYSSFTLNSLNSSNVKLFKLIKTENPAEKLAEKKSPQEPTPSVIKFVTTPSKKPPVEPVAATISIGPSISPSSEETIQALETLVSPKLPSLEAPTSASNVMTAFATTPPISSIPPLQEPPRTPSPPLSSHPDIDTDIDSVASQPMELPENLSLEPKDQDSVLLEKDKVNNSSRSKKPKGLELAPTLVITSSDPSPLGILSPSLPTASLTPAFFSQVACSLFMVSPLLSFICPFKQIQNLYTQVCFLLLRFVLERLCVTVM
Method in brief: as §1

[12] = target: T8, ETV2 (Homo sapiens, UniProt O00321 1-342)
T8 sequence: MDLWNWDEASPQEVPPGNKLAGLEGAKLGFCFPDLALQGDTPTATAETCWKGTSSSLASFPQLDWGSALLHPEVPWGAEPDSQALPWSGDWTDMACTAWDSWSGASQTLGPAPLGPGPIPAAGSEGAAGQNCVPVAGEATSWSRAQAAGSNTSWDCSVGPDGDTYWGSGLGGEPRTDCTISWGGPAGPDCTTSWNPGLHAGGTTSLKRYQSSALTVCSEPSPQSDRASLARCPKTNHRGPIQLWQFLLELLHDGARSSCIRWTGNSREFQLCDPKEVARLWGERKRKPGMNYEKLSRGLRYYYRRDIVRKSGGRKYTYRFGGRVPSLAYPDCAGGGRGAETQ
Method in brief: as §1

[13] = target: T9, ELF3 (Homo sapiens, UniProt P78545 1-371)
T9 sequence: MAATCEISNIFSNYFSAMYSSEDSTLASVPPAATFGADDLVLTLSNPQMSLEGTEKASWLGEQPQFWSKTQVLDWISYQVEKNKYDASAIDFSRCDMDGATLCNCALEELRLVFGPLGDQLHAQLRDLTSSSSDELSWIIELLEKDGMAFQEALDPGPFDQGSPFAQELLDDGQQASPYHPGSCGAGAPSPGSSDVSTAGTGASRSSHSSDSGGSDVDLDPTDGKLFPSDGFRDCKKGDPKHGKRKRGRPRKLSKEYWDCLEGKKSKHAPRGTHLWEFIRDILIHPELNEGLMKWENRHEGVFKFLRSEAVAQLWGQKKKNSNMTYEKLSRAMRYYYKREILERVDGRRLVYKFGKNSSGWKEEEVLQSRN
Method in brief: as §1

[14] = target: ETV1 (Homo sapiens, UniProt P50549 1-477)
Method in brief: as §1

[15] = target: T10, GABPA (Homo sapiens, UniProt Q06546 1-454)
T10 sequence: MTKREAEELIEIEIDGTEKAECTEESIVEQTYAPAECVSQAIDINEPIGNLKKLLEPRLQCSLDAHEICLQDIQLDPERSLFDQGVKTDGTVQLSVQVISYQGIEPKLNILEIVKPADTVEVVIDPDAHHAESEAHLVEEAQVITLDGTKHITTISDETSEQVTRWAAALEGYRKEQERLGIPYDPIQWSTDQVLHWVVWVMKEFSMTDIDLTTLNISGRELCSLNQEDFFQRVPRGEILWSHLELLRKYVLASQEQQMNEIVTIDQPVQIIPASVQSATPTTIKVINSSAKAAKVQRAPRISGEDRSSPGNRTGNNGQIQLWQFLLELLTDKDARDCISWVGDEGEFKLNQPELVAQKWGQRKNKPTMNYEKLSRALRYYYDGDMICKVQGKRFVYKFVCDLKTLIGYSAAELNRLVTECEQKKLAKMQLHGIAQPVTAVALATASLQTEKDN
Method in brief: as §1

[16] = target: T11, ERG (Homo sapiens, UniProt P11308 1-479)
T11 sequence: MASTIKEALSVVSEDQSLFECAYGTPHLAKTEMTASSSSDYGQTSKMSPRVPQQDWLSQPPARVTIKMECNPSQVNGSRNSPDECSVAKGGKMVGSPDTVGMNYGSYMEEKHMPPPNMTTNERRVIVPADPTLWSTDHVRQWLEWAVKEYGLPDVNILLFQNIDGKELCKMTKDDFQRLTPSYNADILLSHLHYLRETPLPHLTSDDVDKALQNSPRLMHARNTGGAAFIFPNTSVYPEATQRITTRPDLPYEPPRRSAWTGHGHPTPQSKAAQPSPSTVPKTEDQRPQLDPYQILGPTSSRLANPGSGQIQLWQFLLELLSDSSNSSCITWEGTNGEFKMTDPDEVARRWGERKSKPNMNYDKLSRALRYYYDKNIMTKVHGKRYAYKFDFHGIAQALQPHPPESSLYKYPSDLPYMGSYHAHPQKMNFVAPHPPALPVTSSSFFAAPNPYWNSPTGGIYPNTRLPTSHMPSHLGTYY
Method in brief: as §1

[17] = target: SPIB (Homo sapiens, UniProt Q01892 1-262)
Method in brief: as §1

Sequence of ELF1 (P32519 whole entry): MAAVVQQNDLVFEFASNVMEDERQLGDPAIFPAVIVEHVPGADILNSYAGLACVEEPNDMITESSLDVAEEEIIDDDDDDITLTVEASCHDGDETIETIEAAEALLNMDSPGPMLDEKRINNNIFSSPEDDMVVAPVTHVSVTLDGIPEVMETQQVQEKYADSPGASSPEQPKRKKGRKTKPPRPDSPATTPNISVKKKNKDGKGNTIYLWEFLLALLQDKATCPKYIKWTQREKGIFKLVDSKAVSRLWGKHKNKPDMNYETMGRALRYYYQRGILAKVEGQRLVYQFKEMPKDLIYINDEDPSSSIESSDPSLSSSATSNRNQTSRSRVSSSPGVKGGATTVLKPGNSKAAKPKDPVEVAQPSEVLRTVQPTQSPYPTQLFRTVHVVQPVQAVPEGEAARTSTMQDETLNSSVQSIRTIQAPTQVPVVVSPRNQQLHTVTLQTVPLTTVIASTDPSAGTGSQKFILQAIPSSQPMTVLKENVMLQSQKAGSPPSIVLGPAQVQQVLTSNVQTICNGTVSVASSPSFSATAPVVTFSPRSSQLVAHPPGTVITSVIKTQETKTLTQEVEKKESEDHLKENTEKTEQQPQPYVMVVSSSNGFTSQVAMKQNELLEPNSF
Sequence of ELF4 (Q99607 whole entry): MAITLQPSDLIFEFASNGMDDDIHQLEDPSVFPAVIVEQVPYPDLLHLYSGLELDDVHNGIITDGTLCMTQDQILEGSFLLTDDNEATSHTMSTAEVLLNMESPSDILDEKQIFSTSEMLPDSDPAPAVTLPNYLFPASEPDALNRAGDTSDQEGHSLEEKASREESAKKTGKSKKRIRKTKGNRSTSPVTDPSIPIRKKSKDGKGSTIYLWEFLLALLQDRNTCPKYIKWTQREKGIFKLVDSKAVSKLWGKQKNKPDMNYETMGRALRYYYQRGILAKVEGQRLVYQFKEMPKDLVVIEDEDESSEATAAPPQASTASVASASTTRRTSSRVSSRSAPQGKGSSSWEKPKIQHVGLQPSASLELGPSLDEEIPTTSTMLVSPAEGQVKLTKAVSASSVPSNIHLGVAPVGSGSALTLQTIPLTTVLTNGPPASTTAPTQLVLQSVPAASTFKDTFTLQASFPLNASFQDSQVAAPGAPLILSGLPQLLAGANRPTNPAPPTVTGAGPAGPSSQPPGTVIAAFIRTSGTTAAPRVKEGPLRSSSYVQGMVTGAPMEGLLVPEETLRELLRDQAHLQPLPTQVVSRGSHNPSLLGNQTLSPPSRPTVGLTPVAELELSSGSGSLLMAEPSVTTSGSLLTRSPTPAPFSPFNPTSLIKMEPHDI
Sequence of ETV5 (P41161 whole entry): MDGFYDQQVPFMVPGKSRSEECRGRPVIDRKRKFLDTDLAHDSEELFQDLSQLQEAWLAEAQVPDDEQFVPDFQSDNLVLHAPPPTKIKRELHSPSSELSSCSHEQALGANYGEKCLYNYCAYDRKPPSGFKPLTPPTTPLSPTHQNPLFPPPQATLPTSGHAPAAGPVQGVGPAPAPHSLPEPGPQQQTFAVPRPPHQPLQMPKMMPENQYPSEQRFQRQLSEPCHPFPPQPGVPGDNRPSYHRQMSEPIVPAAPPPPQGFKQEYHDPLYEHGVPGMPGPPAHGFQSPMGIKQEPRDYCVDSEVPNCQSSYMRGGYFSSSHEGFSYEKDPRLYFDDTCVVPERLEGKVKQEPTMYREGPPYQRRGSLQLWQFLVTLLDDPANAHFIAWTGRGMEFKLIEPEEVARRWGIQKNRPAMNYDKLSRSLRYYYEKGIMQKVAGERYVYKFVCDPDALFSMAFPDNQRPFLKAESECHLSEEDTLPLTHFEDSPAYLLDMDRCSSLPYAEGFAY
Sequence of ETV1 (P50549 whole entry): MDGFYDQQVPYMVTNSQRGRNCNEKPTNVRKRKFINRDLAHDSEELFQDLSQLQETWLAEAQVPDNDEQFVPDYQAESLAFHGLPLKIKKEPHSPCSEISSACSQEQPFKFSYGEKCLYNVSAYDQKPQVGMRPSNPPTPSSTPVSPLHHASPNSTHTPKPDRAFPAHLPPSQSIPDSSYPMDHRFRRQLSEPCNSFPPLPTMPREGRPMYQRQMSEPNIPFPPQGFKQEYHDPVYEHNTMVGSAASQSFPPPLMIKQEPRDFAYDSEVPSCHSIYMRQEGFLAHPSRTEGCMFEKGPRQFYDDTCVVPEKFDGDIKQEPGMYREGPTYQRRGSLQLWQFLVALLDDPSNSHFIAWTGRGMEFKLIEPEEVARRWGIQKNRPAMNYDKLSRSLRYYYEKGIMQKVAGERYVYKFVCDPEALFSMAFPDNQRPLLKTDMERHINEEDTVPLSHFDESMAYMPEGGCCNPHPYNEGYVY
Sequence of SPIB (Q01892 whole entry): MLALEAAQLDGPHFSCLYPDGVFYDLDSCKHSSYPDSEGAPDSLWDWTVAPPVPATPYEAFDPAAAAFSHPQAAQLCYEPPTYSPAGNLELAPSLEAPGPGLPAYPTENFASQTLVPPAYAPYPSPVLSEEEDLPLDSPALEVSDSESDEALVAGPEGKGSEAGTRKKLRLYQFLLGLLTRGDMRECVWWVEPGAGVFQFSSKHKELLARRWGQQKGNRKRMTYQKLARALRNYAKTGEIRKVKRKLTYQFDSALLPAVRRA

Row | Sequence | binding signal [1] | binding signal [2] | binding signal [3] | binding signal [4] | binding signal [5] | binding signal [6] | binding signal [7] | binding signal [8] | binding signal [9] | binding signal [10] | binding signal [11] | binding signal [12] | binding signal [13] | binding signal [14] | binding signal [15] | binding signal [16] | binding signal [17]
1 | CATGTA | 1.15 fold enrichment (6-mer frequency, TF over GST control) | 1.06 fold enrichment (6-mer frequency, TF over GST control) | 1.11 fold enrichment (6-mer frequency, TF over GST control) | 1.04 fold enrichment (6-mer frequency, TF over GST control) | 1.02 fold enrichment (6-mer frequency, TF over GST control) | 1.13 fold enrichment (6-mer frequency, TF over GST control) | 1.03 fold enrichment (6-mer frequency, TF over GST control) | 1.08 fold enrichment (6-mer frequency, TF over GST control) | 1.08 fold enrichment (6-mer frequency, TF over GST control) | 1.14 fold enrichment (6-mer frequency, TF over GST control) | 1.16 fold enrichment (6-mer frequency, TF over GST control) | 1.11 fold enrichment (6-mer frequency, TF over GST control) | 1.03 fold enrichment (6-mer frequency, TF over GST control) | 1.06 fold enrichment (6-mer frequency, TF over GST control) |  |  | 
2 | GTCACT | 1.1 fold enrichment (6-mer frequency, TF over GST control) | 1.07 fold enrichment (6-mer frequency, TF over GST control) | 1.1 fold enrichment (6-mer frequency, TF over GST control) | 1.15 fold enrichment (6-mer frequency, TF over GST control) | 1.19 fold enrichment (6-mer frequency, TF over GST control) | 1.06 fold enrichment (6-mer frequency, TF over GST control) | 1.18 fold enrichment (6-mer frequency, TF over GST control) | 1.14 fold enrichment (6-mer frequency, TF over GST control) | 1.01 fold enrichment (6-mer frequency, TF over GST control) | 1.09 fold enrichment (6-mer frequency, TF over GST control) | 1.07 fold enrichment (6-mer frequency, TF over GST control) | 1.14 fold enrichment (6-mer frequency, TF over GST control) | 1.26 fold enrichment (6-mer frequency, TF over GST control) |  | 1.08 fold enrichment (6-mer frequency, TF over GST control) | 1.13 fold enrichment (6-mer frequency, TF over GST control) | 1.21 fold enrichment (6-mer frequency, TF over GST control)
3 | GCAATA | 1.02 fold enrichment (6-mer frequency, TF over GST control) | 1.1 fold enrichment (6-mer frequency, TF over GST control) | 1.05 fold enrichment (6-mer frequency, TF over GST control) | 1.07 fold enrichment (6-mer frequency, TF over GST control) |  |  |  | 1.07 fold enrichment (6-mer frequency, TF over GST control) | 1.16 fold enrichment (6-mer frequency, TF over GST control) | 1.07 fold enrichment (6-mer frequency, TF over GST control) | 1.11 fold enrichment (6-mer frequency, TF over GST control) | 1.01 fold enrichment (6-mer frequency, TF over GST control) | 1.09 fold enrichment (6-mer frequency, TF over GST control) | 1.07 fold enrichment (6-mer frequency, TF over GST control) | 1.02 fold enrichment (6-mer frequency, TF over GST control) |  | 
